Measured values from the supplement of paper PMC4371806.
Whole data set: some 1,600 compounds, median “plate-normalized OD600 growth (mean of duplicates)” near 0.31, cut for the lowest 2% near 0.23. What follows is part of a selection rich in the lowest values, with near analogues and random picks from the rest.

Test system: Escherichia coli BW25113
Assay: plate-normalized OD600 growth (mean of duplicates) (OD600 (normalized)); higher = more growth (less inhibition)
Settings: 10 µM
Experimental: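 E. coli BW25113 in LB (100 µl, 96-well, no shaking) was exposed to 10 µM of each compound (here the ChemBridge subset of a ~30,000-member library) and grown at 37°C for 24 h or 15°C for 48 h, in duplicate. Growth was read as OD600 and the duplicate ODs were normalized across screening plates to correct plate-to-plate variation.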

## Cc1ccc(-c2csc(Nc3ccc(F)cc3)n2)cc1C
temperature: 15°C, 48 h
  plate-normalized OD600 growth: 0.218
temperature: 37°C, 24 h
  plate-normalized OD600 growth: 0.604

## COCc1cc(C)nc(NN)c1C#N
temperature: 15°C, 48 h
  plate-normalized OD600 growth: 0.258
temperature: 37°C, 24 h
  plate-normalized OD600 growth: 0.622

## Nc1nc(-c2ccco2)nc(-c2ccco2)n1
temperature: 15°C, 48 h
  plate-normalized OD600 growth: 0.272
temperature: 37°C, 24 h
  plate-normalized OD600 growth: 0.646

## Cc1cc(C)n(C(=O)c2ccccc2Br)n1
temperature: 15°C, 48 h
  plate-normalized OD600 growth: 0.226
temperature: 37°C, 24 h
  plate-normalized OD600 growth: 0.655

## CC1(C)CC(n2c(NN)nc3c(c2=O)C2(CCCCC2)Cc2ccccc2-3)CCO1 (stereo not given)
temperature: 15°C, 48 h
  plate-normalized OD600 growth: 0.255
temperature: 37°C, 24 h
  plate-normalized OD600 growth: 0.631

## Cc1cccc(N2C(=O)CC(N3CCN(Cc4ccccc4)CC3)C2=O)c1 (stereo not given)
temperature: 15°C, 48 h
  plate-normalized OD600 growth: 0.254
temperature: 37°C, 24 h
  plate-normalized OD600 growth: 0.616

## CC(C)CS(=O)(=O)c1cccs1
temperature: 15°C, 48 h
  plate-normalized OD600 growth: 0.253
temperature: 37°C, 24 h
  plate-normalized OD600 growth: 0.616

## CC(C)(C)c1ccccc1OCCCSC#N
temperature: 15°C, 48 h
  plate-normalized OD600 growth: 0.233
temperature: 37°C, 24 h
  plate-normalized OD600 growth: 0.622

## Cc1ccc(NCc2ccc([N+](=O)[O-])cc2)cc1C
temperature: 15°C, 48 h
  plate-normalized OD600 growth: 0.237
temperature: 37°C, 24 h
  plate-normalized OD600 growth: 0.605

## c1cncc(-c2nc3c4c5c(sc4ncn3n2)CCCC5)c1
temperature: 15°C, 48 h
  plate-normalized OD600 growth: 0.261
temperature: 37°C, 24 h
  plate-normalized OD600 growth: 0.628

## CC(=O)Nc1ccc(-c2cc(-c3ccc(NC(C)=O)cc3)nc(-c3ccccc3)n2)cc1
temperature: 15°C, 48 h
  plate-normalized OD600 growth: 0.246
temperature: 37°C, 24 h
  plate-normalized OD600 growth: 0.587

## O=S(=O)(c1ccc(Cl)c(Cl)c1)N1CCCCC1
temperature: 15°C, 48 h
  plate-normalized OD600 growth: 0.252
temperature: 37°C, 24 h
  plate-normalized OD600 growth: 0.619

## COc1ccc(NCc2ccc(Cl)cc2Cl)cc1OC
temperature: 15°C, 48 h
  plate-normalized OD600 growth: 0.22
temperature: 37°C, 24 h
  plate-normalized OD600 growth: 0.625

## N#CCCS(=O)(=O)c1ccc(Br)cc1
temperature: 15°C, 48 h
  plate-normalized OD600 growth: 0.258
temperature: 37°C, 24 h
  plate-normalized OD600 growth: 0.63

## Cc1onc(-c2ccccc2Cl)c1C(=O)NCc1ccc2c(c1)OCO2
temperature: 15°C, 48 h
  plate-normalized OD600 growth: 0.261
temperature: 37°C, 24 h
  plate-normalized OD600 growth: 0.619

## CSc1nc(C)c(C(C)=O)cc1C#N
temperature: 15°C, 48 h
  plate-normalized OD600 growth: 0.244
temperature: 37°C, 24 h
  plate-normalized OD600 growth: 0.621

## CCC1CCCCN1C(=O)c1cccs1 (stereo not given)
temperature: 15°C, 48 h
  plate-normalized OD600 growth: 0.225
temperature: 37°C, 24 h
  plate-normalized OD600 growth: 0.613

## CCc1ccc(-c2csc(Nc3cccc(OC)c3)n2)cc1
temperature: 15°C, 48 h
  plate-normalized OD600 growth: 0.222
temperature: 37°C, 24 h
  plate-normalized OD600 growth: 0.604

## OC(COc1ccc(C23CC4CC(CC(C4)C2)C3)cc1)CN1CCOCC1 (stereo not given)
temperature: 15°C, 48 h
  plate-normalized OD600 growth: 0.243
temperature: 37°C, 24 h
  plate-normalized OD600 growth: 0.592

## CCc1ccccc1NS(=O)(=O)c1ccc(F)cc1
temperature: 15°C, 48 h
  plate-normalized OD600 growth: 0.21
temperature: 37°C, 24 h
  plate-normalized OD600 growth: 0.618

## c1ccc(CN2C3=NCCCN3c3ccccc32)cc1
temperature: 15°C, 48 h
  plate-normalized OD600 growth: 0.249
temperature: 37°C, 24 h
  plate-normalized OD600 growth: 0.625

## COc1ccc(CN2CCCN(C)CC2)c(OC)c1
temperature: 15°C, 48 h
  plate-normalized OD600 growth: 0.25
temperature: 37°C, 24 h
  plate-normalized OD600 growth: 0.619

## Cc1ccsc1CN1CCN(c2ccc([N+](=O)[O-])cc2)CC1
temperature: 15°C, 48 h
  plate-normalized OD600 growth: 0.256
temperature: 37°C, 24 h
  plate-normalized OD600 growth: 0.634

## O=C(O)CCC(=O)Nc1ccc(-c2nc3ccccc3[nH]2)cc1
temperature: 15°C, 48 h
  plate-normalized OD600 growth: 0.247
temperature: 37°C, 24 h
  plate-normalized OD600 growth: 0.602

## CCCn1c(SCCC(=O)O)nc2ccccc21
temperature: 15°C, 48 h
  plate-normalized OD600 growth: 0.257
temperature: 37°C, 24 h
  plate-normalized OD600 growth: 0.621

## COc1cccc(NC(=O)c2ccncc2)c1
temperature: 15°C, 48 h
  plate-normalized OD600 growth: 0.261
temperature: 37°C, 24 h
  plate-normalized OD600 growth: 0.618

## c1ccc(CCN2CCN(c3ccccc3)CC2)cc1
temperature: 15°C, 48 h
  plate-normalized OD600 growth: 0.227
temperature: 37°C, 24 h
  plate-normalized OD600 growth: 0.62

## CCSC1=C(C#N)C(c2ccc(Cl)cc2Cl)CC(=O)N1 (stereo not given)
temperature: 15°C, 48 h
  plate-normalized OD600 growth: 0.255
temperature: 37°C, 24 h
  plate-normalized OD600 growth: 0.65

## O=C(CC1Nc2ccccc2NC1=O)Nc1ccc(Cl)cc1 (stereo not given)
temperature: 15°C, 48 h
  plate-normalized OD600 growth: 0.215
temperature: 37°C, 24 h
  plate-normalized OD600 growth: 0.6

## COc1ccc(C)cc1NCc1ccc(SC)cc1
temperature: 15°C, 48 h
  plate-normalized OD600 growth: 0.282
temperature: 37°C, 24 h
  plate-normalized OD600 growth: 0.644

## CCN(CC)CCN(C)Cc1cccc([N+](=O)[O-])c1
temperature: 15°C, 48 h
  plate-normalized OD600 growth: 0.245
temperature: 37°C, 24 h
  plate-normalized OD600 growth: 0.601

## CCN(CC)C(=O)c1ccc([N+](=O)[O-])o1
temperature: 15°C, 48 h
  plate-normalized OD600 growth: 0.247
temperature: 37°C, 24 h
  plate-normalized OD600 growth: 0.627

## CCSc1sc(SC#N)cc1SC#N
temperature: 15°C, 48 h
  plate-normalized OD600 growth: 0.207
temperature: 37°C, 24 h
  plate-normalized OD600 growth: 0.614

## CCN(CC)CCCOc1ccc(C)cc1
temperature: 15°C, 48 h
  plate-normalized OD600 growth: 0.255
temperature: 37°C, 24 h
  plate-normalized OD600 growth: 0.632

## CC1(C)CC(=O)C2=C(C1)Nc1ccccc1NC2c1cc2c(cc1[N+](=O)[O-])OCO2 (stereo not given)
temperature: 15°C, 48 h
  plate-normalized OD600 growth: 0.225
temperature: 37°C, 24 h
  plate-normalized OD600 growth: 0.606
